PNC inhibitor = blocks assembly of the perinucleolar compartment. PC3M PTB-GFP, PNC prevalence imaging, 16 h; stronger effect = lower value. activity change (PNC), negative = inhibition, % at 10 µM. 140,000 tested, 3.1% active;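 active = readout at or below -70, meaning at least 70% loss of cells showing the perinucleolar compartment, a nuclear body marking cancer cells; inconclusive = readout between -30 and a set limit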;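 note: plate controls were DMSO wells for no effect and camptothecin positive control wells for full effect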
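Read-out is percentage of cells bearing a perinucleolar compartment, from automated 20x imaging of fixed, Hoechst-stained PC3M PTB-GFP cells. Cells were seeded 4 h, then exposed 16 h to compound (23 nl of library stock) in duplicate plates.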
ALDH1A1 inh = ALDH1A1 (human) enzyme inhibition. Purified ALDH1A1, NADH fluorescence, propionaldehyde substrate. Potency, µM (titrated, usually from 75.3 µM), for the others: at the top dose activity, negative = inhibition, hits mostly inhibitors. 220,000 tested, 7.3% active;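 note: potency is the fitted concentration of half-maximal effect; plate controls were no enzyme wells and a reference inhibitor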
HPGD inh = HPGD (human) dehydrogenase inhibition | purified HPGD, NADH fluorescence kinetic, PGE2 substrate | 150,000 tested, 4.3% active | P15428 | Potency, µM, without a hit: at the highest dose activity change, negative = inhibition, hits mostly inhibitors; note: potency is the fitted concentration of half-maximal effect
Target sequence (P15428 whole entry, looked up): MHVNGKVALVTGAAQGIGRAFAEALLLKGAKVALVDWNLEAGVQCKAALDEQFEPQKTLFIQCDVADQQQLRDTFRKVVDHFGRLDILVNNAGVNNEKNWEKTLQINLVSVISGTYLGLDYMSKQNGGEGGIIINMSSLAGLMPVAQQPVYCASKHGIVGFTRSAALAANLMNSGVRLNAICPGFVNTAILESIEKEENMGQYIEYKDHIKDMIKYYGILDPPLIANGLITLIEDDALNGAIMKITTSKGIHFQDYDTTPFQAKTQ
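NADH formation kinetics: reaction with 30 uM PGE2 and 1 mM NAD+ (final), 20 nM enzyme, Tris-HCl pH 8 with Tween 20, after 15 min compound preincubation at room temperature. Fluorescence change, last versus first of five reads.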
* hit, by the source's call; ? = inconclusive; / = no result given; [ ] = dose if it differs, or a comment. Rows were chosen to be rich in hits. Some 11% of all compounds tested hit in one or more screens of this group. Unless noted, calls come from the whole dose curve; as a rule, active = well fitted inhibition curve with a large enough effect (not every such curve was filed as active); inconclusive = small, poorly fitted or top-dose-only effect, or another doubt; inactive = no such curve, though single readings can be large or run the other way. Unless noted, % is set by controls: 0 for no effect and ±100 for the full control effect.

SMILES | PNC inhibitor | ALDH1A1 inh | HPGD inh
O=C(CN1CCC(n2nnc3cc(C(F)(F)F)ccc32)CC1)NCc1cccs1 | ? | 3% | 1%
COc1ccc(CCN=Cc2c(C)[nH]n(-c3ccc([N+](=O)[O-])cc3)c2=O)cc1OC | / | 9% | /
CCCCCn1c(C(C)NC(=O)CCC)nc2ccccc21 (stereo unspecified) | 26 | 5% | -7%
CCC(C)NC(=O)Cn1c(=O)n(CCCCCC(=O)Nc2ccccc2)c(=O)c2sccc21 (stereo unspecified) | -21 | 2% | -16%
c1ccc(CNc2ncnc3c2cnn3Cc2ccccc2)cc1 | 12 | ? | ?
CC1(C)NC(=O)N(CNc2cc(Cl)ccc2Cl)C1=O | 29 | -6% | -3%
CN1C(=O)C(CC(=O)Nc2ccc(F)cc2)N(Cc2cccs2)C1=S (stereo unspecified) | / | 2% | /
CCN(C(=S)Nc1ccc(C(C)=O)cc1)C1CCCCC1 | / | -7% | /
CCOC(=O)c1c(CNc2ccncc2)n(C)c2cc(Br)c(O)cc12 | / | 1% | /
COc1ccc(/C=N/n2cnn(Cc3ccccc3Cl)c2=S)cc1 | / | 10µM* | /
CCNC(=S)NNC(=O)c1ccncc1 | / | -1% | /
CCCCCCCCNC(=O)c1ccc(C)cc1 | / | 1% | /
Cc1cc(NC(=O)c2cc(-c3ccccc3C)nc3ccccc23)no1 | -22 | -5% | -9%
NC(=O)c1ccccc1NS(=O)(=O)c1cccs1 | -26 | ? | -4%
CN(C)/N=C/c1c(O)ccc2ccccc12 | -3 | -2% | 32µM*
CCOC(=O)C1CCN(c2ccc(C(N)=O)cc2[N+](=O)[O-])CC1 | -12 | -1% | /
Cc1ccc(C2c3c(oc4ccccc4c3=O)C(=O)N2c2nnc(C(C)C)s2)o1 (stereo unspecified) | 22 | ? | -7%
Oc1cccc2ccc(/C=C/c3c(F)cccc3Cl)nc12 | / | -4% | /
O=C(C1=NN[C@@H]2C(=O)N(c3ccccc3C(F)(F)F)C(=O)[C@H]12)C(c1ccccc1)c1ccccc1 | 10 | ? | -14%
N#CC(C#N)C(c1ccsc1)c1c(-c2ccccc2)[nH][nH]c1=O (stereo unspecified) | ? | -1% | -18%
O=S(=O)(Cc1ccccc1)c1cnc2ccccc2n1 | -29 | ? | 25µM*
COc1cccc(C2=NOC(C(=O)NC3CCCCC3)C2)c1 (stereo unspecified) | -6 | ? | ?
O=C(CSc1nc(O)cc(=O)n1-c1ccccc1)NCc1ccccc1 | 16 | -1% | 3%
FC(F)(F)c1cccc(OCCN2CCN(Cc3ccccc3)CC2)c1 | 39 | ? | /
O=C(NC(Cc1c[nH]c2ccccc12)c1nnc2n1CCCCC2)c1ccccc1Cl (stereo unspecified) | 21 | -3% | 25µM*
SMILES | PNC inhibitor | ALDH1A1 inh | HPGD inh
CCc1c(O)cc2n(c1=O)-c1ccc(Cl)cc1C2(C)C | -23 | 28µM* | -8%
CC(=O)c1sc(N/N=C2\CC3CC2C(C)C3(C)C)nc1C (stereo unspecified) | / | 16µM* | /
CC1=C(C(=O)Nc2cccnc2)C(c2ccccn2)n2nnnc2N1 (stereo unspecified) | 34 | 14µM* | -17%
Cc1ccc(C(=O)CC(=O)COc2ccc(Cl)cc2)cc1 | 12 | 4% | ?
CS(=O)(=O)N(CC(=O)NCc1ccncc1)c1cc(Cl)ccc1Cl | / | 7% | /
CC(C)Oc1ccc(C(=O)CCN2CCCCC2)cc1 | ? | 0.071µM* | -11%
Cc1ccc(NC(=O)CSc2nnc(-c3n[nH]c4ccccc34)n2-c2ccccc2)c(C)c1 | ? | 20µM* | -12%
Cc1sc2ncn(CC(=O)NCCCC(=O)N3CCN(c4ncccn4)CC3)c(=O)c2c1C | ? | 12% | -14%
Cc1nn(-c2ccccc2)c2c1C(c1ccncc1)C(C#N)=C(N)O2 (stereo unspecified) | 57 | 14µM* | -13%
Cc1cccc(-n2nnnc2SCc2csc(-c3ccccc3)n2)c1 | 41 | 11% | ?
O=C(Nc1ccccc1)c1cc(Cl)nc2ccccc12 | -100* | -7% | -8%
CCOc1ccccc1NC(=S)NC(=O)CCCOc1ccc(Cl)cc1Cl | 4 | 11µM* | -23%
COc1cc(CC(C#N)(CO)c2nc3ccccc3[nH]2)ccc1OC(F)F (stereo unspecified) | 31 | -1% | -8%
Cc1noc(C)c1COc1cccc(C(=O)Nc2ccc(OCc3ccccc3)cc2)c1 | -18 | 2% | -9%
CCCc1cc(=O)oc2cc(C)c(CN3CCCC3)c(O)c12 | -14 | 35µM* | -13%
Cc1cc(C)c(S(C)(=O)=O)c(Oc2ccc(F)cc2)n1 | 74 | -41% | -5%
Nc1ncnc2nc(Cl)[nH]c12 | / | 8% | -4%
CCOC(=O)N1CCN(c2c(-c3ccc(C)cc3)c(=O)c2=O)CC1 | -100* | 4% | -10%
CC1(C)CC(=O)C(N=Nc2cc(C(F)(F)F)ccc2Cl)=C(O)C1 | / | 1.4µM* | /
CC1=CCC[C@@H]2[C@@](C)(CC/C(C)=C/C(=O)O)[C@H](C)CC[C@@]12C | 20 | -2% | ?
O=C1CN(CC(=O)N2CCOCC2)c2ccccc2O1 | -118* | 9.5µM* | -6%
Cc1cccn2c(=O)c(/C=C(\C#N)S(=O)(=O)c3ccccc3)c(N3CCN(C)CC3)nc12 | ? | 11µM* | -17%
COc1ccc(-c2csc(C3=C(O)CN(C(C)C)C3=N)n2)cc1OC | / | -7% | /
CC(=O)Nc1ccccc1Oc1ccccc1 | / | 10% | /
COC(=O)COC(=O)c1ccc(-n2nnnc2SC)cc1 | -7 | ? | -27%
SMILES | PNC inhibitor | ALDH1A1 inh | HPGD inh
Cc1ccc(/C=C(/C#N)C(=O)NC(C)c2ccccc2)o1 (stereo unspecified) | 3 | 14µM* | -20%
CCOC(=O)C1=C(N)n2c(s/c(=C/c3ccco3)c2=O)=C(C(=O)OC)C1c1ccco1 (stereo unspecified) | ? | ? | -29%
CCC(OC(=O)c1nsc(Cl)c1Cl)C(=O)NC(C)(C)C (stereo unspecified) | / | -2% | /
O=C(CSc1cccc[n+]1[O-])Nc1cc(S(=O)(=O)N2CCOCC2)ccc1Cl | -88* | -12% | -11%
O=C(CCC(=O)Nc1ccc(F)cc1)N/N=C/c1c[nH]c2ccccc12 | / | 6% | /
Cc1ccccc1CN1C2=NCCN2C(=O)C2=C1CCN(Cc1ccccc1)C2 | / | 6%[13.5 µM] | -5%
COc1ccc(CCN(C)CCc2ccc(OC)c(OC)c2)cc1OC | / | -6% | -13%
FC(F)(F)c1ccccc1-c1nccc(NCc2ccccc2)n1 | / | 5% | -6%
CSc1ncccc1C(=O)OCC(=O)NC(C)C | / | 5% | /
O=C(Oc1coc(CSc2ncccn2)cc1=O)c1ccc(Br)o1 | -10 | -5% | -13%

Source: PubChem (National Center for Advancing Translational Sciences (NCATS))
